Data on 24 compounds can be found in PubChem BioAssay AID1259415 (National Center for Advancing Translational Sciences (NCATS), 2018).

In all, about 410,000 compounds went through this assay and about 18,000 (4.4%) were called active. Not shown: some 7% with an inconclusive outcome. The list comes from a sample in which actives are over-represented; it also holds similar structures and randomly drawn compounds. A number with no mark means an inactive call. Cut-off read from the data, not from the text of the source: active = activity change below about -60%; inconclusive = no clear call, values can overlap the other calls; inactive = above about -39%.
% is set by controls: 0 for no effect and ±100 for the full control effect.

The assay is described as follows: qHTS Assay for inhibitors of the human cytomegalovirus (HCMV). As to conditions: HFF cells, HCMV-luciferase reporter, 72 h; at 57.5 µM; hits give low values. An outline of the steps: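 Screen run at 2 compound doses on HFFs infected with reporter HCMV, MOI 1 PFU/cell. Luciferase activity from cell lysates at 72 h post infection gave inhibition relative to buffer-only and Salinomycin wells.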
With `Cn1cnc(C(F)(F)F)c1-c1ccc([N+](=O)[O-])cc1`, the activity change, negative = inhibition was -9.95%. In the case of `CCOC(=O)c1ccc(COC(=O)c2cc(=O)[nH]c3ccccc23)o1`, the activity change, negative = inhibition is -5.78%. As to `CCCCc1nn2c(=O)cc(COC(=O)c3cccc(NC(=O)COc4ccccc4)c3)nc2s1`, the activity change, negative = inhibition was 31.4%. To `CC(Sc1nnc2c(n1)C1CCC2(C)C1(C)C)C(=O)Nc1ccccc1` (centres undefined) belongs -60.9% (active); to `Cc1ccc(CNC(=O)CSC2=Nc3ccccc3C3=NC(C)C(=O)N23)cc1` (centres undefined), -13.2%. The figure for `CC(C)OC(=O)c1sc2nc3c(cc2c1N)C(=O)CCC3` is 45.7%; for `CCOC(=O)c1nnn(CC(=O)NC(=O)Nc2ccccc2F)c1C(=O)OCC` it is 11.6%; for `Cc1nc(N2CCOCC2)c2c(C)c(C(=O)Nc3ccc(C(F)(F)F)cc3)sc2n1` it is -84.9% (active). The figure for `CCCCN(CC)CCCNC(=O)CS(=O)(=O)Cc1nc(-c2cccc(OC)c2)oc1C` is 29.6%; for `CCc1nnc(SCc2nc(-c3cccc(C)c3)oc2C)c2cc3sc(C)cc3n12` it is 22.7%; for `NS(=O)(=O)c1ccc(NC(=O)COc2ccc(S(=O)(=O)NC3CCCCC3)cc2)cc1` it is 15.5%.

Take `O=C(Nc1nc2c(s1)CCCC2)c1ccccc1F`: the activity change, negative = inhibition was -68.5% (active).

As to `CCOC(=O)C(C)n1cnc2scc(-c3ccc(C)c(C)c3)c2c1=O` (centres undefined), the activity change, negative = inhibition was -39.3%. To `O=C1C=C(NCCNc2c(F)c(F)c(CO)c(F)c2F)CCC1` belongs 74.7%.

As to `COc1cc(Nc2nc(-c3ccc(OC)c(OC)c3)nc3ccccc23)cc(OC)c1`, the activity change, negative = inhibition is -33.1%. To `O=C(Nc1ccc(Cl)cc1)c1cccc(OC(=S)N2CCOCC2)c1` belongs -103% (active); to `Cc1cc(C)cc(NC(=O)Cn2nc(N3CCN(c4ccccc4)CC3)ccc2=O)c1`, -10.6%; to `COc1cccc(CNS(=O)(=O)c2csc(C(N)=O)c2)c1`, -30.1%. To `O=C(CCc1nc(CN2CCN(S(=O)(=O)c3ccc(Cl)cc3)CC2)no1)N1CCCCC1` belongs 30.2%. Take `Cc1ccc(C2c3[nH]c4ccccc4c3CCN2C(=O)c2cccc(C)c2)cc1` (centres undefined): the activity change, negative = inhibition was -22.4%. `CNS(=O)(=O)c1ccc(C(=O)NCC(=O)NCCc2ccc3c(c2)OCCO3)cc1`: the activity change, negative = inhibition was -5.01%. The figure for `O=S(=O)(Nc1ccc2nc(-c3cccc(Cl)c3)oc2c1)c1ccccc1` is -36.4%; for `COc1cccc(C(=O)Nc2ccc(-c3cc(C(F)(F)F)nn3-c3ccccc3)cc2)c1` it is -87.7% (active); for `NC1=NC(c2cc(F)cc(F)c2)n2c(nc3ccccc32)N1` (centres undefined) it is -1.84%.
